Our source for the inhibition values is PubChem BioAssay AID422 (Emory University Molecular Libraries Screening Center, 2006).

Screen size: about 160,000 compounds; about 310 (0.19%) were called active. Only a selection was taken, and actives are over-represented in it overall. A number with no mark means an inactive call. No stated cut-off is given here; in the data, active means inhibition above about 30%; inactive means the rest.

The inhibition is the change of the read-out against control, counted positive when it falls.

Sequence of 14-3-3 protein gamma (Homo sapiens) (P61981 whole entry, looked up): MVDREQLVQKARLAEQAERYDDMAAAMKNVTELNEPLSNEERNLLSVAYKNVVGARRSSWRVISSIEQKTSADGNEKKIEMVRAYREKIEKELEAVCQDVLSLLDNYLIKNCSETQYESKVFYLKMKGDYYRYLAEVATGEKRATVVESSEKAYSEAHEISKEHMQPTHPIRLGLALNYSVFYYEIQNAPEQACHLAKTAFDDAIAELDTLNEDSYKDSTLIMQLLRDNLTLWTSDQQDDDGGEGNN

The assay has as its target 14-3-3 protein gamma (Homo sapiens) (UniProt P61981). Kind of assay: 14-3-3 gamma/Raf peptide interaction modulators – biochemical, fluorescence polarization, primary screen (AID 422).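 Further: 0% = protein plus tracer without compound and 100% = blank with tracer alone.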 The following applies: FP, 14-3-3gamma / TMR-pS259-Raf peptide binding; at 40 µM; active compounds read high.
Regarding `Fc1ccc(Nc2nc(NCc3ccccc3)c3ccccc3n2)cc1`, the inhibition is -3.64%.
Turning to `Cc1c(-c2nc3ccccc3c(=O)[nH]2)sc2nc(-c3ccccc3)nc(N)c12`, the inhibition is -34.5%.
For `O=C1C2CC=C(Cl)CC2C(=O)N1c1ccc(O)cc1` (centres undefined), the inhibition was -3.22%.
As for `CCOC(=O)C(NC(=O)c1ccc(OC)cc1)(NC1CCCCC1)C(F)(F)F` (centres undefined), the inhibition was -6.18%.
In the case of `COc1cc(NS(=O)(=O)c2ccc3c(c2)CCN3C(C)=O)cc(OC)c1`, the inhibition is 0.2%.
Consider `CCOC(=O)C1CCN(S(=O)(=O)c2ccc(I)cc2)CC1`, for which the inhibition is -2.44%.
On to `COC(=O)C1=C(C)NC2=C(C(=O)CC(c3ccccc3Cl)C2)C1c1ccc2c(c1)OCO2` (centres undefined), for which the inhibition is -2.26%.
Turning to `CCCCNC(=O)C1c2ccccc2C(=O)N(C)C1c1c[nH]c2ccccc12` (centres undefined), the inhibition was -0.96%.
Regarding `COc1ccc(C2C3=C(CCCC3=O)OC3=C2C(=O)CCC3)cc1`, the inhibition is 0.11%.
Under `CCOc1cc2c(cc1OCC)C1C(C(=O)NCCN3CCOCC3)c3ccccc3C(=O)N1CC2` (centres undefined) stands 8.01%.
Take `COc1ccc(NC(=O)CSc2nc3nc(C)cc(C)n3n2)c(OC)c1`: the inhibition is -15.5%.
With `Cc1ccc(/C(O)=C2\C(=O)C(=O)N(CCC(=O)O)C2c2ccc(Br)cc2)cc1` (centres undefined), the inhibition was -1.96%.
In the case of `CN1C(=O)c2cccc3c(N)ccc(c23)C1=O`, the inhibition is 85.5% (active).
Under `CSc1nc(OCC(=O)c2ccccc2)c2c3c(sc2n1)CCCC3` stands 4.08%; under `COCCn1c(=S)[nH]c2cc(C(=O)N3CCN(C(=O)c4ccco4)CC3)ccc2c1=O`, 2.47%; under `Cn1ccnc1SCC(=O)Nc1ccc(F)cc1`, -12.9%.
Consider `Cc1ccccc1N=Cc1cccc([N+](=O)[O-])c1O`, for which the inhibition was 5.41%.
Turning to `Cc1ccc2[nH]cc(C(=O)c3ccccc3)c(=O)c2c1`, the inhibition is -15%.
As for `CC1Cc2nc(SCC(=O)Nc3cccc(C(F)(F)F)c3)n(C)c(=O)c2S1` (centres undefined), the inhibition is -7.37%.
On to `CCOc1ccc(S(=O)(=O)NC2CCCC2)c2cccnc12`, for which the inhibition is -6.1%.
As for `O=C(O)c1ccccc1C(=O)Nc1cccc2cccnc12`, the inhibition is 52.6% (active).
Under `O=C(NCCC1=CCCCC1)c1ccc2c(=O)n(Cc3cccc(Br)c3)c(=S)[nH]c2c1` stands -9.75%; under `O=C(NCCn1cc(SCc2cccc(F)c2)c2ccccc21)c1ccccc1F`, 0.8%; under `CC(C)(C)c1ccc(-c2nc(Cc3ccc(Cl)cc3)no2)cc1`, -5.54%.
To `N#Cc1c(N2CCCCCC2)ncc2cc3ccccc3nc12` belongs 143% (active); to `COc1ccc(N=Cc2c(O)[nH]c3ccccc23)cc1OC`, -6.05%.
Under `O=C(c1ccco1)N1CCN(c2cccc(Cl)c2)CC1` stands -9.3%.
Take `COc1ccc(NC(=O)Nc2cccc3cccnc23)cc1`: the inhibition is -2.7%.
Under `O=C1c2cccc3c(N=Cc4ccccc4O)ccc(c23)C(=O)N1c1ccccc1` stands 31.4% (active).
`CCOc1ccc(C2Nc3ccccc3-c3nnc(SC)nc3O2)cc1C` (centres undefined): the inhibition is -68.8%.
To `CN(CCC#N)C(=O)CN1C(=O)COc2ccc(C(C)(C)C)cc21` belongs 2.44%; to `CN(C)/C=C1/Nc2ccccc2C1=O`, -0.95%; to `CCCC(=O)N(c1ccc2oc(C)c(C(=O)OC)c2c1)S(=O)(=O)c1cc([N+](=O)[O-])ccc1C`, -23.1%.
Regarding `CN(C(N)=O)C1CCS(=O)(=O)C1` (centres undefined), the inhibition is 2.31%.
`Cc1cccc2cc(C#N)c(N3CCCC3)nc12`: the inhibition was -5.89%.
Under `COc1cccc(C=Nc2cccc(C(=O)Nc3cccc4ccccc34)c2)c1O` stands 2.57%; under `NC(=O)C1CCN(C(=O)c2ccc3nc4ccccc4c(=O)n3c2)CC1`, 12.3%; under `O=C(Nc1ccc(-c2nc3ccc(NC(=O)c4ccc(Br)o4)cc3[nH]2)cc1)c1ccc(Br)o1`, -23.6%.
With `CCc1ccc(OCCSc2nc3ccccc3c(=O)[nH]2)cc1`, the inhibition was -1.81%.
